Source: PubChem BioAssay
Sm TGR inh = blocks Schistosoma mansoni thioredoxin glutathione reductase. purified TGR, DTNB reduction, TNB absorbance 405 nm. 360,000 tested, 3% active. Q962Y6. Potency, µM (highest dose often 114 µM), usual class: inhibitors; further: nearly all actives have a fitted effect of over 60% in size
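TGR 20 nM + NADPH 100 uM (dispensed conc.), cpd preinc 15 min RT; start with NADPH (500 uM addition) then DTNB (15 mM addition). Kinetic TNB absorbance, 405 nm filter. Four-parameter Hill fit across titration.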
Pf growth 48h = P. falciparum growth inhibition at 48 hours (one generation); P. falciparum luciferase growth in erythrocytes, 48 h; 310,000 tested, 5.9% active; Potency, µM (series often up to 28.7 µM), hits mostly inhibitors
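Luciferase-expressing parasites in RBCs, 2% Hct / 0.1% parasitemia final; RPMI 1640 + 0.5% Albumax; 37 C, 5% CO2, one generation; luminescence read-out, lower signal = inhibition.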
SARS PLpro yeast = inhibitors of SARS-CoV papain-like protease in yeast | Potency, µM (top dose mostly 32.9 µM), most hits filed as activators | AID 485353 | 330,000 tested, 0.19% active | S. cerevisiae expressing SARS-CoV PLpro, growth rescue; calls by dose curve; further: nearly all actives have a fitted effect of over 55% in size
AmpC inh detg = inhibitors of E. coli AmpC beta-lactamase with detergent. P00811. AmpC hydrolysis of nitrocefin, absorbance 480 nm, 0.01% Triton. Potency, µM (series often up to 114 µM), usual class: inhibitors. 370,000 tested, 0.041% active. AID 485294; further: nearly all actives have a fitted effect of over 25% in size
Target sequence (P00811 whole entry, looked up): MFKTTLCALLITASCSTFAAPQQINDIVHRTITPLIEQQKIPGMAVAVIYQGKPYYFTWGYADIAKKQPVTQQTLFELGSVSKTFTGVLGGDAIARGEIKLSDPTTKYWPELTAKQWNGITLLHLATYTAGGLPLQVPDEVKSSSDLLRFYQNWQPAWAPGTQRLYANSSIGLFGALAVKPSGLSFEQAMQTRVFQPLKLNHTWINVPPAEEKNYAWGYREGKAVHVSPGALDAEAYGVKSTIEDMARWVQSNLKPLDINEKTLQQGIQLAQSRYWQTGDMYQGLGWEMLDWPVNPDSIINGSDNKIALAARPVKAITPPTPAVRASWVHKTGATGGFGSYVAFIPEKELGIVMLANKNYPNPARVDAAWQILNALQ
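AmpC (5.3 nM in the dispensed reagent) in 20 mM phosphate pH 7.0 with 0.01% (detergent screen) or 0.0001% Triton X-100 was preincubated with compounds for 15 min at room temperature. Nitrocefin was then added from an 800 uM solution, and hydrolysis was followed at 480 nm.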
AmpC inh no detg = blocks E. coli AmpC beta-lactamase in detergent-free assay; P00811; AmpC nitrocefin hydrolysis, absorbance 480 nm, 0.0001% Triton; Potency, µM (top dose mostly 57.1 µM), actives largely listed as inhibitors; 330,000 tested, 0.52% active; further: nearly all actives have a fitted effect of over 20% in size
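20 mM phosphate pH 7.0 + 0.01% (detergent screen) or 0.0001% Triton X-100; 5.3 nM AmpC reagent; cpd preinc 15 min RT; nitrocefin (800 uM stock) to start; A480 q20 s × 4 min; Activity was normalised to no-enzyme and no-compound control wells.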
Pf growth 96h = inhibits malaria parasite growth, 96 h; AID 504834; 320,000 tested, 6.9% active; Potency, µM (doses to about 28.7 µM), hits mostly inhibitors; P. falciparum luciferase reporter growth, 96 h
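Delayed-death screen, second-generation endpoint: infected erythrocytes, 2% hematocrit, 0.05% parasitemia final; 96 hours at 37 C, 5% CO2; luciferase detection reagent; luminescence decrease equals reduced growth.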
Of the large screens only hits and unclear results are named; the others gave an inactive call; ! = not active in a repeat. The list is not random: actives were taken first. Their share in the collection is about 12%. Unless noted, the call rests on the fitted dose curve; in most records, active means well fitted curve in the direction sought with a large enough effect; inconclusive means small, poorly fitted or top-dose-only effect, or another doubt; inactive means no such curve, though single readings can be large; an effect the other way counts as inactive or inconclusive.

Cc1cccc(NC(=O)c2ccc(NC(C)c3ccccc3)c([N+](=O)[O-])c2)n1 (stereo not drawn)	Pf growth 48h 9.3µM
Cc1c(Cl)cccc1NC(=O)Nc1c[nH]c(=O)[nH]c1=O	none (no result: Pf growth 48h, SARS PLpro yeast, AmpC inh no detg, Pf growth 96h)
Cc1ccc(NC(=O)Cn2c(CCC(=O)O)ccc2-c2cccs2)cc1	Sm TGR inh 25.1µM, AmpC inh detg inconclusive (no result: Pf growth 96h)
O=C1c2ccc(Oc3cccc([N+](=O)[O-])c3)cc2C(=O)N1c1ccccn1	none
CC(C)[C@H](NC(=O)c1cccc(S(=O)(=O)N2CCOCC2)c1)C(=O)Nc1nc2ccccc2s1	Pf growth 48h 14.7µM, Pf growth 96h 10.4µM
O=C(Nc1ccccc1)N1CCC(=S)Nc2ccccc21	none
COCCC(=O)N1CCC(Oc2ccc(C(=O)N(C)CCCC3CCCC3)cc2)CC1	Pf growth 48h inconclusive, Pf growth 96h inconclusive
Cn1nnnc1SCC(=O)c1cccs1	Sm TGR inh 39.8µM
Cc1ccccc1-c1nnn(Cc2cccc(S(=O)(=O)N3CCOCC3)c2)n1	Pf growth 48h inconclusive
O=C(Nc1cccc(C(F)(F)F)c1)C1CC(=O)N(CCc2ccccc2)C1 (stereo not drawn)	Pf growth 48h inconclusive
CCN(c1ccccc1)S(=O)(=O)c1nnc(NC(=O)c2ccco2)s1	Sm TGR inh 20µM!
Cc1ccc([N+](=O)[O-])cc1NC(=O)c1cccnc1	AmpC inh detg inconclusive, Pf growth 96h 10.4µM
Cc1ccc(CN2CCNC(=O)C2CC(=O)NCC(F)(F)F)o1 (stereo not drawn)	Sm TGR inh 40µM
COc1cc(OC)c(N(C)S(=O)(=O)c2cccc(C(=O)NC3=NCCS3)c2)cc1Cl	Pf growth 48h 10.4µM, Pf growth 96h inconclusive
CCOC(=O)c1[nH]c2c(c1-c1ccc(OC)cc1)C(=O)CC(c1ccc(OC)c(OC)c1)C2 (stereo not drawn)	Pf growth 48h inconclusive, AmpC inh detg inconclusive, Pf growth 96h 8.3µM
CNc1ccccc1C(C)(C)c1cc(-c2cc(C)cc(C)c2)no1	Pf growth 48h inconclusive, Pf growth 96h 9.28µM
Cc1cc(C)n(-c2nc(NCCCN(C)C)c3c4c(sc3n2)CCCC4)n1	Pf growth 48h 11.7µM
OCC[C@@H]1C[C@H](O)[C@@H](O)[C@@]2(CCCc3ccccc3O2)O1	none
Cc1nn(Cc2ccc(Cl)c(Cl)c2)c(C)c1NC(=O)c1cc(CC(C)C)on1	Pf growth 48h inconclusive, AmpC inh detg inconclusive, Pf growth 96h 0.33µM
CC(C)(C)[C@@H]1COC(=O)[C@H](Cc2ccc(F)cc2)C/C=C\C[C@@H](CC(=O)NCCO)C(=O)N1	none (no result: Sm TGR inh, Pf growth 48h, AmpC inh detg, Pf growth 96h)
CCCN1C(=O)/C(=C/c2ccc(N3CCOCC3)cc2)NC1=S	Pf growth 96h inconclusive
C=CCc1ccccc1OCC(O)CN1CCN(c2ccc(OC)cc2)CC1 (stereo not drawn)	SARS PLpro yeast inconclusive, AmpC inh detg inconclusive, Pf growth 96h 6.6µM
CN1CCN(c2ccc(Cl)cc2NC(=O)C2COc3ccccc3O2)CC1 (stereo not drawn)	Pf growth 48h 8.28µM, Pf growth 96h 2.33µM
O=C(c1ccco1)N1CCN(C2CC(=O)N(c3ccc(C(F)(F)F)cc3)C2=O)CC1 (stereo not drawn)	Sm TGR inh 50µM
C=CCN1C(=O)c2ccc(C(=O)N(C)CC(=O)Nc3ccccc3Cl)cc2C1=O	none
COc1cccc(-c2c(C(=O)N/N=C/c3ccoc3)nnn2-c2nonc2N)c1	Pf growth 48h inconclusive, Pf growth 96h inconclusive
CCc1ccc(/C=C(/C#N)c2nc(-c3ccc(C)cc3)cs2)cc1	none (no result: Pf growth 48h, SARS PLpro yeast, AmpC inh no detg, Pf growth 96h)
COC(=O)c1c(NC(=O)COC(=O)c2ccc(NC(=O)CC#N)cc2)sc2c1CCCCC2	AmpC inh no detg 32µM
COc1ccc(-c2cc(C(F)(F)F)nc(SCCC(=O)Nc3cccc(O)c3)n2)cc1	none (no result: Pf growth 48h, SARS PLpro yeast, AmpC inh no detg, Pf growth 96h)
CN1CCN(c2nc(-c3ccccc3)ncc2S(=O)(=O)c2ccccc2)CC1	Pf growth 48h inconclusive, Pf growth 96h inconclusive (no result: Sm TGR inh)
Cc1ccc(-n2nnnc2SCC(=O)N2CCc3ccccc3C2)c(C)c1	Pf growth 48h inconclusive, AmpC inh detg inconclusive, Pf growth 96h 13µM
CC(C)(C)CC(=O)N1CCN(c2ccc(S(=O)(=O)N3CCOCC3)cc2[N+](=O)[O-])CC1	Pf growth 48h inconclusive, Pf growth 96h inconclusive
O=C(O)Cc1ccc(S(=O)(=O)N2CCCC2)s1	none (no result: Sm TGR inh, Pf growth 48h, AmpC inh detg, Pf growth 96h)
COc1nccnc1NS(=O)(=O)c1ccc(NC(=S)NC(=O)c2cccnc2)cc1	Sm TGR inh 20µM, Pf growth 48h inconclusive, Pf growth 96h inconclusive
Cc1ccc(C(=O)N2NC(c3ccccc3F)C3C(=O)N(c4cccc(C)c4)C(=O)C32)cc1 (stereo not drawn)	Pf growth 96h 2.08µM
O=C(CNC(=S)NC(=O)c1ccccc1Br)c1ccccc1	none
COc1cc2c(cc1OC)C1=C(C#N)CN(CC(=O)O)CN1CC2	Sm TGR inh 35µM, Pf growth 96h inconclusive (no result: Pf growth 48h)
Cc1cccc(NC(=O)Cn2cc(C(=O)C3CCCCC3)c3ccccc32)c1	none (no result: Pf growth 48h, SARS PLpro yeast, AmpC inh no detg, Pf growth 96h)
CCn1c(/C=C/N(C(C)=O)c2ccccc2)[n+](CC)c2ccc(Cl)cc21	Pf growth 48h 2.08µM
CCN1CCN(Cc2c(O)ccc3c2O/C(=C\C=C\c2ccccc2OC)C3=O)CC1	Sm TGR inh inconclusive, Pf growth 48h 2.9µM, Pf growth 96h 4.1µM
CC[n+]1c(P(=O)([O-])c2ccccc2)[nH]c2ccccc21	AmpC inh detg inconclusive
CCCCNc1c(-c2ccc(SC(C)CC)c(OC)c2)nc2ccc(C)cn12 (stereo not drawn)	Pf growth 48h 3.29µM, Pf growth 96h inconclusive
Clc1cccc(-c2cc3nc4c(c(N5CCNCC5)n3n2)CCCC4)c1	none
Cc1ccc(NC(=O)c2ccc3c(=O)n4nc(Nc5ccccc5C)sc4nc3c2)cc1C	none (no result: Pf growth 48h, SARS PLpro yeast, AmpC inh no detg, Pf growth 96h)
CCOC(=O)c1ccc(N2CCCCC2)c(NS(=O)(=O)c2cccc(C(F)(F)F)c2)c1	Pf growth 48h 10µM, Pf growth 96h 9.3µM
CC(=O)Nc1ccc(S(=O)(=O)N(Cc2cc3ccc(C)cc3[nH]c2=O)CC2CCCO2)cc1 (stereo not drawn)	SARS PLpro yeast inconclusive, Pf growth 96h inconclusive
COc1ccc(/C=N/NC(=O)c2ccc(-c3ccccc3)cc2)cc1O	AmpC inh no detg 35µM
